PubChem BioAssay (Tox21)
Inconclusive results are not listed. Active and inactive are the calls of the source. Calls come from the whole dose curve; as a rule, active = well fitted cell-killing curve with a large enough effect in the repeat runs; inconclusive = weak or mixed curves; inactive = flat fitted curve, though single readings scatter.

Assay: qHTS RealTime-Glo MT Cell Viability Assay in HepG2 cells - 32 hour (AID 1224877); note: nearly all actives have a fitted effect of over 55% in size
Conditions: RealTime-Glo luminescence; series mostly up to 76.8 µM
Text: U.S. Tox21 Program National Center for Advancing Translational Sciences [NCATS] NIH Chemical Genomics Center [NCGC] U.S. Environmental Protection Agency [EPA] National Institutes of Environmental Health Sciences [NIEHS] National Toxicology Program [NTP] U.S. Food and Drug Administration [FDA] Tox21 Assay Overview: Measure of cell viability is critical in the cell-base assay. Analysis of cell viability is necessary for the characterization of cell responses to cytotoxic drugs and environmental stress. A RealTime-Glo MT Cell Viability Assay to monitor cell viability in real time of continues cell culture during 40 hours of compound treatment was used to screen Tox21 10K library compounds in HepG2 cells. The RealTime-Glo MT Cell Viability Assay is a nonlytic, homogeneous, bioluminescent method to measure cell viability in real time using a simple, plate-based method. The assay involves adding NanoLuc luciferase and a cell-permeant prosubstrate to cells in culture. Viable cells reduce the proprietary prosubstrate to generate a substrate for NanoLuc luciferase. This substrate diffuses from cells into the surrounding culture medium, where it is rapidly used by the NanoLuc Enzyme to produce a luminescent signal. The signal correlates with the number of viable cells, making the assay well suited for cytotoxicity studies.
Tox21 Assay Protocol Summary: The mixture of HepG2 cell suspension and reagents were dispensed at 600cells/6 ul/well in 1536-well tissue culture treated black solid bottom plates using a Multidrop dispenser. After the assay plates were incubated at a 37 C/5% CO2 incubator for 5 hours, 23 nL of compounds dissolved in DMSO, positive and negative controls was transferred to the assay plate by a pintool work station. The plates were incubated at 37 C for 40 hours. The luminescence intensity were measured at 0h, 8h, 16h, 24h, 32h and 40h time points using ViewLux plate reader during compound treatment.
% is set by controls: 0 for no effect and ±100 for the full control effect.

SMILES | outcome | activity change, negative = cytotoxic
O=P(O)(O)OCC(O)CO (stereo not given) | inactive | 
CCCCCCCC[Si](OCC)(OCC)OCC | inactive | 
C=CCOc1cc(Cl)ccc1C(=O)NCCN(CC)CC | inactive | 
COc1ccc(/C=N/NC(=O)c2ccncc2)cc1OC | inactive | 
CN=C(NC#N)NCCSCc1csc(N=C(N)N)n1 | inactive | 
Cc1ccc(C(=O)C(=O)O)cc1C | inactive | 
CCCCCC(=O)OCC | inactive | 
SCCSCCS | inactive | 
Nc1cc(C(=O)O)ccc1Cl | inactive | 
O=c1[nH]c(=O)c2[nH]c(=O)[nH]c2[nH]1 |  | 0.932% [at 6.97 µM] (inactive)
O=C(COCCOCCOCC(=O)Nc1c(I)cc(I)c(C(=O)O)c1I)Nc1c(I)cc(I)c(C(=O)O)c1I | inactive | 
COc1ccc(OC)c(NC(=O)CC(C)=O)c1 | inactive | 
CC(=O)OCCCc1ccccc1 | inactive | 
O=C(O)CCNC(=O)c1ccccc1 | inactive | 
Cc1ccc2c(c1)c1c3n2CCNC3CCC1 (stereo not given) | inactive | 
NC(=O)C1(N2CCCCC2)CCN(CCCC(=O)c2ccc(F)cc2)CC1 | inactive | 
Cc1ncc([N+](=O)[O-])n1CC(O)CCl (stereo not given) | inactive | 
Nc1ccnc(=O)[nH]1 | inactive | 
O=S(=O)(O)SSS(=O)(=O)O | inactive | 
CCCCCCCCCCCCC | inactive | 

SMILES | outcome | activity change, negative = cytotoxic
Cc1cccc(C(=O)O)c1[N+](=O)[O-] | inactive | 
Cc1cc(C)cc([N+](=O)[O-])c1 | inactive | 
Cc1cccc(Nc2ccncc2S(=O)(=O)NC(=O)NC(C)C)c1 | inactive | 
CCCCC[Si](OCC)(OCC)OCC | inactive | 
N#CCCOCCOCCC#N | inactive | 
C[N+](C)(C)CC(O)CCl (stereo not given) | inactive | 
O=S(=O)(O)CCO | inactive | 
COC(/C=C(\C)CCC=C(C)C)OC | inactive | 
CCOC(=O)C(=O)c1csc(NC=O)n1 | inactive | 
COc1cc2c3cc1Oc1cc(ccc1O)C[C@@H]1c4c(cc(OC)c(O)c4Oc4ccc(cc4)C[C@@H]3N(C)CC2)CC[N+]1(C)C | inactive | 
CN(C)CCCNCCC#N | inactive | 
CCCCC(CC)C(=O)OC(C)C (stereo not given) | inactive | 
O=C(O)c1c(Cl)ccc(Cl)c1Cl | inactive | 
CCCCOC(=O)[C@@H](C)Oc1ccc(Oc2ccc(C(F)(F)F)cn2)cc1 | inactive | 
C/C=C(\C)C(=O)OCC/C=C\CC | inactive | 
CO[Si](CCCS)(OC)OC | inactive | 
CN[C@@H]1[C@@H](O)[C@@H](O[C@@H]2[C@H](O)[C@H](O[C@H]3OC(CN)=CC[C@H]3N)[C@@H](N)C[C@H]2N)OCC1(C)O (stereo not given in full) | inactive | 
CC(=O)c1ccc(OCC(=O)N2CCCCC2)cc1 | inactive | 
CC(=O)OCC(=O)[C@@]1(O)[C@H](OC(C)=O)C[C@H]2[C@@H]3CCC4=CC(=O)C=C[C@]4(C)[C@@]3(F)[C@@H](O)C[C@@]21C | inactive | 
CCOc1ccc(NC(=O)OC(C)C)cc1OCC | inactive | 
